The values below come from PubChem BioAssay (NCI).

This is part of a sample that, as a whole, favours compounds with a hit. Of some 83,000 tested, about 20% had one in any assay.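 How to read the values: 0–100, growth inhibition (40 = 60% inhibited); 0, no net growth; -100 to 0, cell death (-40 = 40% of starting cells died; -100 = all dead).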 A number with no mark means an inactive call. The source made the active and inactive calls. How the source made its calls: active means growth percent below 10; inactive means the rest.

Test systems include DU-145 prostate; MALME-3M melanoma; MDA-MB-231 breast; RXF 393 renal; SF-268 CNS; SF-295 CNS; SF-539 CNS; UACC-257 melanoma; M14 melanoma.
Common to all, as to experiment: NCI-60 one-dose screen, 48 h (100 = growth as untreated, 0 = no growth, -100 = all killed)
Details in all cases: 10 µM

Consider `C=C(C)[C@@H]1CC[C@]2(C(=O)OC)CC[C@]3(C)[C@H](CC[C@@H]4[C@@]5(C)CC[C@H](N)C(C)(C)[C@@H]5CC[C@]43C)[C@@H]12`, for which the growth is -87.9% (active) with DU-145 prostate; -97.7% (active) with MALME-3M melanoma; -97.8% (active) with MDA-MB-231 breast; -96% (active) in the assay with RXF 393 renal; -65.3% (active) in the assay on SF-268 CNS; -94.1% (active) with SF-295 CNS. In addition, the growth is -99.8% (active) with SF-539 CNS, -70% (active) in the assay on UACC-257 melanoma and -74% (active) in the assay on M14 melanoma.
Take `CN1CCN(c2ccc(Nc3nc(N4CCN(S(=O)(=O)c5ccc(Cl)cc5)CC4)c4sccc4n3)cc2)CC1`: the growth in the assay on DU-145 prostate was -60.8% (active); in the assay on MALME-3M melanoma it was -97.6% (active); in the assay on MDA-MB-231 breast, -86.3% (active); in the assay with RXF 393 renal, -95.7% (active); in the assay with SF-268 CNS it was 52.9%; in the assay on SF-295 CNS, -78% (active). Besides, the growth with SF-539 CNS was -100% (active); with UACC-257 melanoma, -87.1% (active); in the assay with M14 melanoma, -60.6% (active).
Take `COc1ccccc1NCc1ccc(CO)n1-c1ccc(C)cc1`: the growth was 111% in the assay on DU-145 prostate; 98.4% in the assay on MALME-3M melanoma; 91.2% with MDA-MB-231 breast; 107% in the assay on RXF 393 renal; 94.7% in the assay on SF-268 CNS; 100% in the assay with SF-295 CNS. The growth in the assay with SF-539 CNS is 94.7%; in the assay with UACC-257 melanoma it was 109%; in the assay with M14 melanoma it was 101%.
Turning to `O=C(Nc1ccccc1)Nc1nc2ccccc2s1`, the growth with DU-145 prostate was 104%; in the assay on MALME-3M melanoma it was -10.2% (active); in the assay with MDA-MB-231 breast it was 79.5%; with RXF 393 renal it was 110%; with SF-268 CNS it was 111%; in the assay on SF-295 CNS, 82.3%. Moreover, the growth in the assay with SF-539 CNS was 88.6%; in the assay on UACC-257 melanoma, 20.8%; with M14 melanoma, 78.8%.
With `Cc1ccc(-c2nc3ccc(C(=O)N=Nc4c(O)[nH]c5ccc([N+](=O)[O-])cc45)cc3[nH]2)cc1`, the growth with DU-145 prostate was 47.8%; with MALME-3M melanoma, 57.5%; in the assay with MDA-MB-231 breast, 66.9%; with RXF 393 renal it was 83.5%; with SF-268 CNS, 60.1%; in the assay on SF-295 CNS, 93.5%. The growth in the assay with SF-539 CNS is 52.7%; with UACC-257 melanoma, 84.8%; in the assay with M14 melanoma it was 73.8%.
In the case of `CC(=C(c1ccc(OCCCN(C)C)cc1)c1ccc(OCCCN(C)C)cc1)c1ccccc1`, the growth in the assay on DU-145 prostate is -100% (active); with MALME-3M melanoma it was -98.6% (active); in the assay with MDA-MB-231 breast it was -99.6% (active); in the assay on RXF 393 renal, -96.7% (active); with SF-268 CNS it was -80.4% (active); in the assay on SF-295 CNS, -92.8% (active). In addition, the growth in the assay with SF-539 CNS is -100% (active); with UACC-257 melanoma it was -88% (active); with M14 melanoma it was -56.9% (active).
Take `COc1ccc2[nH]c(O)c(N=NC(=O)c3cc(-c4ccc(C)cc4)nc4ccccc34)c2c1`: the growth in the assay on DU-145 prostate is 90.8%; in the assay on MALME-3M melanoma it was 103%; in the assay on MDA-MB-231 breast it was 98.3%; with RXF 393 renal, 92.4%; with SF-268 CNS, 80.2%; in the assay on SF-295 CNS, 108%. The results for the growth in the assay with SF-539 CNS, with UACC-257 melanoma and in the assay with M14 melanoma were 92.3%, 91.2% and 99.1%, respectively.
As to `CCCCCc1ccc(S(=O)(=O)N(C(C)=O)c2cc(-c3csc(N(C)C(C)=O)n3)ccc2N2CCN(C)CC2)cc1`, the growth in the assay with DU-145 prostate is 46.4%; with MALME-3M melanoma it was -93.3% (active); in the assay on MDA-MB-231 breast it was -5.42% (active); in the assay with RXF 393 renal it was -69.7% (active); with SF-268 CNS, 65.9%; in the assay with SF-295 CNS, -88.2% (active). Also, the growth is -95.7% (active) in the assay on SF-539 CNS, -34.1% (active) in the assay on UACC-257 melanoma and -78.1% (active) in the assay on M14 melanoma.
Take `CC(=C(c1ccc(OCCN2CCCCCC2)cc1)c1ccc(OCCN2CCCCCC2)cc1)c1ccc(Cl)cc1`: the growth is -96.1% (active) in the assay with DU-145 prostate; -98.9% (active) with MALME-3M melanoma; -98.8% (active) in the assay with MDA-MB-231 breast; -99.4% (active) in the assay with RXF 393 renal; -84.9% (active) with SF-268 CNS; -80.6% (active) in the assay on SF-295 CNS. Further, the growth in the assay on SF-539 CNS was -100% (active); with UACC-257 melanoma, -96.3% (active); in the assay on M14 melanoma, -57.9% (active).
For the compound `CCN1CCN(c2ccc(NC(=O)Nc3ccc(-c4cc(C(=O)NC)c5ncccc5n4)cc3)cc2C(F)(F)F)CC1`, the growth is -100% (active) with DU-145 prostate; -100% (active) with MALME-3M melanoma; -100% (active) in the assay with MDA-MB-231 breast; -94.4% (active) in the assay on RXF 393 renal; -77.5% (active) with SF-268 CNS; -99% (active) with SF-295 CNS. Also, the results for the growth in the assay with SF-539 CNS, in the assay on UACC-257 melanoma and with M14 melanoma were -100% (active), -96.7% (active) and -100% (active), respectively.
Turning to `O=C(COc1ccc(NC(=O)Nc2ccc(Cl)cc2)cc1)N=Nc1c(O)[nH]c2ccc([N+](=O)[O-])cc12`, the growth in the assay with DU-145 prostate was 60.3%; with MALME-3M melanoma, 12.1%; in the assay with MDA-MB-231 breast, -44.7% (active); with RXF 393 renal, 73.1%; with SF-268 CNS it was 19.5%; with SF-295 CNS it was 87.3%. In addition, the growth is 16.5% with SF-539 CNS, 74.9% in the assay with UACC-257 melanoma and 21.2% in the assay with M14 melanoma.
For `Cc1ccc(C(C)C)cc1NC(=O)c1ccccc1N(C)C`, the growth was 97.4% in the assay with DU-145 prostate; 88.3% in the assay with MALME-3M melanoma; 91.1% in the assay on MDA-MB-231 breast; 85.2% in the assay on RXF 393 renal; 95.8% in the assay with SF-268 CNS; 83.8% with SF-295 CNS. The growth with SF-539 CNS is 96.9%; in the assay with UACC-257 melanoma it was 86.5%; with M14 melanoma, 93.9%.
Consider `O=S(=O)(c1ccc(Cl)cc1)c1nc(-c2ccccc2)oc1S(=O)(=O)c1ccc(Cl)cc1`, for which the growth with DU-145 prostate was 97.2%; in the assay with MALME-3M melanoma, 91.8%; in the assay on MDA-MB-231 breast, 76.9%; in the assay on RXF 393 renal, 7.97% (active); with SF-268 CNS it was 97.7%; in the assay with SF-295 CNS, 92.9%. For the same compound, the growth is 84.8% in the assay on SF-539 CNS, 85.5% with UACC-257 melanoma and 90.8% in the assay on M14 melanoma.
As to `O=C(Nc1ccc(OCC(=O)c2ccccc2)cc1)Nc1ccc(Cl)c(C(F)(F)F)c1`, the growth in the assay on DU-145 prostate is 49.2%; with MALME-3M melanoma, 10.4%; in the assay with MDA-MB-231 breast it was 16.8%; in the assay with RXF 393 renal it was -36.7% (active); in the assay on SF-268 CNS, 18.9%; in the assay with SF-295 CNS it was 13.2%. Further, the growth was 12.1% with SF-539 CNS, 7.84% (active) in the assay with UACC-257 melanoma and 17.5% in the assay on M14 melanoma.
For the compound `O=C(CS(=O)(=O)c1oc(-c2ccc(Cl)cc2)nc1S(=O)(=O)c1ccc(Cl)cc1)N1CCOCC1`, the growth in the assay with DU-145 prostate was 32.3%; with MALME-3M melanoma, -71.3% (active); in the assay with MDA-MB-231 breast, -1.43% (active); in the assay on RXF 393 renal it was -76.1% (active); in the assay with SF-268 CNS, 84.6%; in the assay on SF-295 CNS, 85%. In addition, the growth with SF-539 CNS is 21.5%; in the assay with UACC-257 melanoma, 73.9%; with M14 melanoma, 24.4%.
Regarding `CC[C@@]1(O)C(=O)OCc2c1cc1n(c2=O)Cc2c-1nc1cc(F)c(C)c3c1c2[C@@H](N)CC3`, the growth in the assay on DU-145 prostate is 6.82% (active); in the assay on MALME-3M melanoma, -55.8% (active); in the assay with MDA-MB-231 breast it was 10.8%; with RXF 393 renal, -77.2% (active); in the assay on SF-268 CNS it was 6.53% (active); with SF-295 CNS it was -0.789% (active). Moreover, the growth in the assay on SF-539 CNS was -74.9% (active); in the assay with UACC-257 melanoma, -59.6% (active); in the assay with M14 melanoma it was -20.8% (active).
With `CN(C)c1cccc2c(S(=O)(=O)Nc3cccc(-c4csc(NC(=O)CCCCCN5CCN(c6cc7c(cc6F)C(=O)N(C6CCC(=O)NC6=O)C7=O)CC5)n4)c3)cccc12` (configuration not stated), the growth with DU-145 prostate is 97.2%; in the assay on MALME-3M melanoma, 87.1%; in the assay with MDA-MB-231 breast, 98%; with RXF 393 renal, 89.7%; in the assay with SF-268 CNS, 91.4%; in the assay on SF-295 CNS, 91.8%. Besides, the growth is 78.5% with SF-539 CNS, 82% with UACC-257 melanoma and 97.3% in the assay on M14 melanoma.
Turning to `CC(=O)c1ccc(NC(=O)NCn2c(=O)[nH]c3ccccc3c2=O)cc1`, the growth was 104% in the assay with DU-145 prostate; 93.2% in the assay with MALME-3M melanoma; 95.1% in the assay with MDA-MB-231 breast; 97.4% with RXF 393 renal; 128% in the assay with SF-268 CNS; 92.7% in the assay on SF-295 CNS. Also, the growth with SF-539 CNS is 90.6%; with UACC-257 melanoma, 98.6%; in the assay with M14 melanoma, 110%.
